Source: PubChem (National Center for Advancing Translational Sciences (NCATS))
ATXN2 expr inh: Primary qHTS for Inhibitors of ATXN expression | HEK-293 ATXN2-luciferase reporter, luminescence, 24 h | Potency, µM (titrated, usually from 57 µM), usual class: inhibitors | 0.72% of 360,000 active | AID 1745845, 2022; also: nearly all actives have a fitted effect of over 55% in size
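ATXN2-luciferase reporter cells (luciferase flanked by upstream and downstream ATXN2 gene portions) were treated 24 h at 37 °C with compounds at up to 57 uM. SteadyGlo luminescence gave expression; GF-AFC fluorescence gave viability.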
TGFb SMAD3 inh: qHTS for Inhibitors of TGF-b; HepG2 CAGA-GFP TGF-b/SMAD3 reporter, GFP fluorescence, 18 h; TGF-beta stimulated, 500 pg/mL final; Potency, µM (series often up to 46.1 µM), actives largely listed as inhibitors; 1.2% of 410,000 active; AID 588855, 2011; also: nearly all actives have a fitted effect of over 65% in size
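First, reporter cells (HEPG2 CAGA-GFP) rested 2 h at 37 degrees C. Next, compounds were pinned in and TGF-beta added to 500 pg/mL final. After 18 h, GFP was imaged per cell and summed per well.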
S2 tox: Viability Counterscreen for Primary qHTS for Inhibitors of ATXN expression; S2 cells (HEK-293 line with an ATXN2-luciferase reporter) viability, CellTiter-Fluor protease fluorescence, 24 h; Potency, µM (doses to about 56.7 µM), hits mostly cytotoxic; 0.49% of 400,000 active; AID 651635, 2014; also: nearly all actives have a fitted effect of over 40% in size
HepG2 viability: qHTS for Inhibitors of TGF-b: Cytotox Counterscreen; HepG2 CAGA-GFP viability, ATP luminescence, 18 h; Potency, µM (highest dose often 46.1 µM), hits mostly cytotoxic; 0.76% of 410,000 active
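HepG2 CAGA-GFP cells (1000/well, DMEM with 1% FBS) received compound, then TGF-beta at 500 pg/mL final, and were incubated 18 hours at 37 degrees C. Viability was read by CellTiter-Glo luminescence. Media-only wells were set as complete cell-killing and DMSO as no toxicity.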
D3 antag: qHTS of D3 Dopamine Receptor Antagonist: qHTS; D(3) dopamine receptor (Homo sapiens), P35462; 2.5% of 360,000 active; D3R cells, DiscoveRx beta-arrestin luminescence, antagonist mode; stronger effect = lower value; max response, negative = inhibition, %; in the data active = max response below about -50%; inconclusive = no clear call, values can overlap the other calls
Target sequence (P35462 whole entry, looked up): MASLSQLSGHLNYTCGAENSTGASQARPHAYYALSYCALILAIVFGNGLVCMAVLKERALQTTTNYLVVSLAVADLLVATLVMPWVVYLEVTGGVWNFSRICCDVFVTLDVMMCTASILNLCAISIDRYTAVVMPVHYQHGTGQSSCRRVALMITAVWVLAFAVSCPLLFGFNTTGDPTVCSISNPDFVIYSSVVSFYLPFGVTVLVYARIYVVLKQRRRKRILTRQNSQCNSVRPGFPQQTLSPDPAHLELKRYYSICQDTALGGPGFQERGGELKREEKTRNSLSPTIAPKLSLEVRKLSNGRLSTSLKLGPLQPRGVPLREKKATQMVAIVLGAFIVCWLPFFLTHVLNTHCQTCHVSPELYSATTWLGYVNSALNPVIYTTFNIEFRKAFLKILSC
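Cells expressing the human receptor were seeded at 1500 cells/well, incubated overnight at 37 degrees C in 5% CO2, then exposed to library compounds with dopamine controls for 90 minutes at 37 degrees C before luminescent detection.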
DRD3 agonist: qHTS of D3 Dopamine Receptor Agonist: qHTS | D3R DiscoveRx beta-arrestin cells, luminescence, 90 min | max activation, % | 0.58% of 410,000 active; in the data active = max activation above about 30%
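Agonist-mode cell screen: cells plated at 1500/well and incubated overnight at 37 °C, then exposed to library compounds for 90 min at 37 °C. Detection reagent was added for 30–60 min at room temperature, and luminescence was read.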
Large screens that a line does not name were inactive; ! = a repeat was not active. This is a sample that favours compounds with a hit; in the whole collection about 4.8% have one here. Unless noted, calls follow the shape of the dose curve; as a rule, active = well fitted curve in the direction sought with a large enough effect; inconclusive = small, poorly fitted or top-dose-only effect, or another doubt; inactive = no such curve, though single readings can be large; an effect the other way counts as inactive or inconclusive.

COc1ccc(/C=N/Nc2ccc([N+](=O)[O-])cc2)cc1Cn1cc([N+](=O)[O-])cn1	TGFb SMAD3 inh inconclusive, D3 antag inconclusive
COC(=O)c1c(NC(=O)CN2CCCc3ccccc32)sc(C)c1C	D3 antag -60
O=C(Nc1nc(-c2ccccn2)cs1)c1ccc(-c2ccccc2F)o1	ATXN2 expr inh inconclusive, TGFb SMAD3 inh 14µM, S2 tox inconclusive
COCCNC(=O)C1CCCN(C(=O)Cc2cccc3ccccc23)CC1 (configuration not stated)	D3 antag -102
C#CCOCCOCCOCCNc1nc(N2CCN(C(=O)CCCCCCCCCCNC(=O)[C@@H](CCSC)n3cc(CCO)nn3)CC2)nc(N2CCN(C(=O)CCCCCCCCCCNC(=O)[C@H](CCCN=C(N)N)n3cc(C[C@@H](C)CC)nn3)CC2)n1	ATXN2 expr inh inconclusive, TGFb SMAD3 inh inconclusive, S2 tox 15.8µM
O=C(NCC(c1ccco1)N1CCc2ccccc2C1)C(=O)Nc1ccccc1 (configuration not stated)	D3 antag -90
CC1=NC(=O)C(N=Nc2ccccc2)N1c1ccccc1 (configuration not stated)	S2 tox inconclusive, D3 antag -58
O=C(Nc1ccc2nc(SCC(=O)N3CCCC3)sc2c1)c1ccccc1F	none (no result: ATXN2 expr inh, S2 tox, D3 antag)
Cc1ccc(-c2cn3c(n2)sc2cc(C(=O)NCCC4=CCCCC4)ccc23)c(C)c1	none (no result: D3 antag)
COc1ccc(NC(=O)CN2CCc3ccccc3C2)c(OC)c1	none
COc1cccc(NC(=O)CSc2nc3c(sc4ccccc43)c(=O)n2CCCN2CCCC2)c1	TGFb SMAD3 inh inconclusive, S2 tox 22µM, D3 antag inconclusive (no result: ATXN2 expr inh)
CCc1ccc(OCC2c3cc(OC)c(OC)cc3CCN2C(=O)Cc2ccc(OC)c(OC)c2)cc1 (configuration not stated)	ATXN2 expr inh inconclusive, TGFb SMAD3 inh 11µM (no result: D3 antag)
O=C(c1ccc(Cl)cc1)N(c1ccccn1)C1CCCCC1	none
CN1CCN(C(=O)CCCN2C(=O)/C(=C/c3cccc(Br)c3)SC2=S)CC1	ATXN2 expr inh inconclusive, TGFb SMAD3 inh inconclusive, S2 tox 11µM
CN(C)c1ccc(O)c2c1CC1CC3[C@@H](N(C)C)C(=O)C(C(N)=O)=C(O)[C@]3(O)C(=O)C1=C2O (some centres not stated)	S2 tox inconclusive
C#CC[N+](C)(C)CCCCCCCCC	ATXN2 expr inh inconclusive
O=C1CC[C@@H](C(=O)N[C@H]2C[C@@H]2c2ccccc2)N1	none (no result: ATXN2 expr inh, TGFb SMAD3 inh, S2 tox, HepG2 viability, D3 antag)
O=C(O)CC(C(=O)OCC1CCCO1)N1CCOCC1 (configuration not stated)	none
O=C(C[n+]1ccccc1)N/N=C/c1ccccc1F	none
COc1ccc(NC(=O)CSc2nc3c(oc4ccccc43)c(=O)n2-c2ccccc2)cc1OC	S2 tox 18µM (no result: D3 antag)
O=C(c1ccco1)N1N=C(c2ccc(Br)cc2)CC1(O)C(F)(F)F (configuration not stated)	TGFb SMAD3 inh 7.94µM
Cc1ccc(-n2nc(C)c3c(C(=O)NCc4ccc(F)cc4)cc(C)nc32)cc1	none (no result: D3 antag)
CC(=O)OCC(=O)[C@@]12OC(C)(C)O[C@H]1C[C@H]1[C@@H]3C[C@H](F)C4=CC(=O)C=C[C@]4(C)[C@@]3(F)[C@@H](O)C[C@@]12C	none (no result: TGFb SMAD3 inh, S2 tox, HepG2 viability, D3 antag, DRD3 agonist)
Cc1cnc(C=NNC(N)=S)c2cccc(N)c12	ATXN2 expr inh inconclusive, TGFb SMAD3 inh 10µM, S2 tox inconclusive
Cc1ccc(CN2CCOc3ccc(C(C)(O)COc4ccccc4)cc3C2)o1 (configuration not stated)	none (no result: ATXN2 expr inh, TGFb SMAD3 inh, HepG2 viability, D3 antag, DRD3 agonist)
CC(NC(=S)NCc1ccc(F)cc1)C12CC3CC(CC(C3)C1)C2 (configuration not stated)	ATXN2 expr inh 14µM, TGFb SMAD3 inh inconclusive, D3 antag inconclusive
COc1cc(-c2nc3ccc(C)cn3c2Nc2ccc(Cl)cc2)ccc1O	ATXN2 expr inh inconclusive, TGFb SMAD3 inh inconclusive, S2 tox 15.8µM, HepG2 viability 15.8µM (no result: D3 antag)
O=[N+]([O-])c1ccc(NC2CCN(Cc3ccccc3)CC2)c([N+](=O)[O-])c1	TGFb SMAD3 inh inconclusive, D3 antag -62 (no result: ATXN2 expr inh)
CCOC(=O)c1ccc(NC(=O)Cn2nc(C)c3nn(-c4ccc(Cl)cc4)c(C)c3c2=O)cc1	TGFb SMAD3 inh inconclusive (no result: ATXN2 expr inh, S2 tox, D3 antag)
Cc1ccc(CN2CCN(Cc3ccc4c(c3)OCCO4)CC2CCO)cc1 (configuration not stated)	D3 antag -55.1 (no result: ATXN2 expr inh)
Cc1ccc(NC(=S)NCCC(c2ccccc2)c2ccccc2)c(C)c1	TGFb SMAD3 inh inconclusive, D3 antag -67
CCOc1ccc(-n2nc3ccc(NC(=O)Cc4ccccc4)cc3n2)cc1	ATXN2 expr inh inconclusive, TGFb SMAD3 inh inconclusive, S2 tox 14µM (no result: D3 antag)
Cc1ccccc1-c1nc(CS(=O)(=O)CC(=O)NCCc2ccccc2)c(C)o1	TGFb SMAD3 inh 14µM
CC(C)C[C@H]1CNC(=S)N1C[C@H]1CCCN1C[C@H](Cc1ccc(O)cc1)N1C[C@H](Cc2ccc(O)cc2)N(CC2CCCCCC2)C1=S	ATXN2 expr inh 18µM, TGFb SMAD3 inh inconclusive, S2 tox 13µM, HepG2 viability 13µM
Cc1ccccc1OCCN1CCC(Cc2ccccc2)CC1	S2 tox inconclusive, D3 antag -90.7 (no result: ATXN2 expr inh)
CC(=C/c1ccccc1)/C=N/n1c(-c2ccco2)n[nH]c1=S	none (no result: ATXN2 expr inh, S2 tox)
Cc1ccc(C(c2ccc(C)o2)c2cccc([N+](=O)[O-])c2O)o1	D3 antag -73
O=C(Nc1cccnc1)c1cc(-c2cccnc2)nc2ccc(Br)cc12	DRD3 agonist 55
CN(C)c1ccc(/C=C/c2ncnc3ccccc23)cc1	none (no result: ATXN2 expr inh, S2 tox, D3 antag, DRD3 agonist)
COc1ccc(OC)c(NC(=S)NCCC(c2ccccc2)c2ccccc2)c1	none
CCOc1ccc(CNC(=O)CCCn2c(=O)c3cccn3c3ccc(F)cc32)cc1	none (no result: ATXN2 expr inh, S2 tox, D3 antag)
CCOc1ccccc1OCCN1CCC(Cc2ccccc2)CC1	D3 antag -99.1
CC(C)NS(=O)(=O)c1ccc(NC(=O)C(C)Oc2ccc(C(=O)c3ccccc3)cc2)cc1 (configuration not stated)	TGFb SMAD3 inh inconclusive, D3 antag -54
Cc1ccc(OCCn2cc(C(=S)N3CCCC3)c3ccccc32)cc1C	S2 tox inconclusive, HepG2 viability 16µM, D3 antag -54
CCc1nnc(NC(=O)CSc2nccn2Cc2ccc(Cl)cc2)s1	TGFb SMAD3 inh inconclusive (no result: D3 antag)
